# An excerpt weighted towards active compounds, which were near 2.4% of everything screened.
# PP1 inh – blocks human PP1-alpha phosphatase, a PP5 counter-screen; P62136; inhibition, % at 6.7 µM; purified PP1alpha, OMFP fluorescence; 320,000 compounds, 0.9% hits;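 active = inhibition above the mean inhibition of all tested compounds plus 3 SD, computed separately for each screening campaign, cut at about 15% in these data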
# PREPL inhibitor – inhibits the human prolyl oligopeptidase-like enzyme; AID 2751; Q4J6C6; 320,000 compounds, 0.68% hits; recombinant PREPL, fluorescence polarization activity-based probe; inhibition, % at 5.96 µM; in the data active = inhibition above about 43%;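 also: 0% = enzyme with DMSO and 100% = wells lacking enzyme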
# Target sequence (Q4J6C6 whole entry, looked up): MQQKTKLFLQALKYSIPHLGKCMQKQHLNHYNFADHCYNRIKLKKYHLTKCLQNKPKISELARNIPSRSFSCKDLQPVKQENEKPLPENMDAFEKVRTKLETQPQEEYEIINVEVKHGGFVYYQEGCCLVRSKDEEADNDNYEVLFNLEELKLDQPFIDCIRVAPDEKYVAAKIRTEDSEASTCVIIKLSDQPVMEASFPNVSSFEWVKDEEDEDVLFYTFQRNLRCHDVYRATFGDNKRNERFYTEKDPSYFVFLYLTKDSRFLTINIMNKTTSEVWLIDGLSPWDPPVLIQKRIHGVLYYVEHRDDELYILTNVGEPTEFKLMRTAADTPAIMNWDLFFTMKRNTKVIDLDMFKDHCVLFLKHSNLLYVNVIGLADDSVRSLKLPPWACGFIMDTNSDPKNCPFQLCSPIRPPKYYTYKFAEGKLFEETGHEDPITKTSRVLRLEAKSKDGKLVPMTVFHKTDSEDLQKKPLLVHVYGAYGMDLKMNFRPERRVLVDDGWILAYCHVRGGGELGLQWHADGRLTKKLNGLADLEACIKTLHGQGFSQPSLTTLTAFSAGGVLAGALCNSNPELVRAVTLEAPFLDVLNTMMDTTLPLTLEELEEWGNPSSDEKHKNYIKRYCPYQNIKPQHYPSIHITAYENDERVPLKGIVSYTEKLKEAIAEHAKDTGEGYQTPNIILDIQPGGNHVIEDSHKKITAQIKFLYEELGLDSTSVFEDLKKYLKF
# PP5 inh – PP5 (human) phosphatase inhibition; P53041; purified PP5c, OMFP substrate fluorescence; inhibition, % at 6.7 µM; 320,000 compounds, 0.18% hits; AID 1987;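 active = inhibition above the campaign's mean inhibition across all tested compounds plus 3 SD, cut at about 9.5% in these data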;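 also: 0% = DMSO only and 100% = 100 µM cantharidin control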
# NadD block – blocks S. aureus nicotinate mononucleotide adenylyltransferase | inhibition, % at 20 µM | 360,000 compounds, 0.78% hits | purified NadD enzyme, colorimetric absorbance read-out; in the data active = inhibition above about 26%
# Rpn11 inh – Rpn11 (human) deubiquitinase inhibition | O00487 | human 26S proteasome, Ub4-pepOG fluorescence polarization; 20S core pre-blocked with epoxomicin | inhibition, % at 20 µM | 360,000 compounds, 0.59% hits | AID 588493;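 active = inhibition at 20 µM, scaled to each plate's controls, above about 33%, limit read from the data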
# Numbers without * were called inactive; . = no result given.
SMILES,PP1 inh,PREPL inhibitor,PP5 inh,NadD block,Rpn11 inh
COc1ccc(N=C2NC(=O)/C(=C\C=C\c3ccccc3)S2)cc1,-3,12,0,26*,4
N#Cc1c(Sc2ncc(C(F)(F)F)cc2Cl)nsc1C/C=N\OCc1ccccc1Br,3,-4,-1,46*,.
CN(c1ccccc1)c1ccc(/C=N/NC(=O)CC#N)cc1,3,50*,1,-3,-3
COc1ccc(OCCOc2ccc(/C=C3\C(=N)N4N=C(C)SC4=NC3=O)cc2)cc1,-3,8,-2,68*,32
O=C(c1cc(-c2ccc(F)cc2)on1)N1CCCc2ccccc21,16*,11,2,-13,-4
COc1cccc(NC(=O)Nc2nc(SC(C)(C)C)ns2)c1,17*,-20,5,-9,3
CCCS(=O)(=O)NC(=O)C1(C)CCCN(C(=O)c2ccc(F)cc2Cl)C1 (centres undefined),.,.,.,-4,-2
CCc1nnc(NC(=O)CN2CCN(Cc3ccc(F)cc3)CC2)s1,-2,-2,-2,-2,9
COc1ccc(O)c(CN2CCCC(N3CCc4ccccc4C3)C2)c1 (centres undefined),.,.,.,1,-4
CCOc1cc(/C=C(/C#N)c2nc3ccccc3[nH]2)ccc1OCc1ccc(C(=O)O)o1,1,59*,5,17,1
C=CCn1c(=NC(=O)c2cccs2)sc2cccc(OC)c21,0,3,0,-3,-1
Cc1ccc(OCCNC(=O)CCc2ccccc2)cc1C,-6,-15,2,-5,1
CCC1(CC)C(=O)N(c2ccccc2)C(=N)N(c2ccccc2)C1=O,.,.,.,2,0
N#CC1=C(N)SC(N)=C(C#N)C1c1ccc([N+](=O)[O-])cc1,1,6,2,7,57*
Cc1ccc(NC(=O)COC(=O)CN2C(=O)NC3(CCCC3)C2=O)cc1Cl,3,17,2,-7,-6
CCCCCNc1nc(-c2ccccc2)cs1,-1,70*,2,.,.
CCCCn1c(N)c(N(CC)C(=O)c2cnc(C)cn2)c(=O)[nH]c1=O,4,2,1,-5,-8
CCN(C(=O)c1ccco1)c1nc(CC(=O)Nc2ccc(Cl)cc2)cs1,-1,3,2,-6,9
O=C(C1=C(O)C(=O)N(CCCn2ccnc2)C1c1cccc(Br)c1)c1ccco1 (centres undefined),47*,10,0,2,6
c1coc(-c2nc(-c3ccco3)c(-c3ccco3)nc2-c2ccco2)c1,43*,71*,2,46*,.
CCN(CC)Cc1cc(O)c(CN(CC)CC)cc1O,.,.,.,31*,-36
C[C@@H]1CN(C(=O)c2cc(COc3cccc(C(F)(F)F)c3)on2)C[C@H](C)O1,-4,13,1,-3,4
COc1ccc(NC(=O)Nc2nnc(-c3ccccc3SCc3ccccc3)s2)cc1,19*,-2,3,22,1
Cc1cc(C)nc(Nc2ccc(N3CCCC3)cc2)n1,8,44*,2,5,15
COc1ccccc1CC(NC(C)=O)C(=O)NC1CCN(C(=O)Nc2ccccc2F)CC1 (centres undefined),-5,-10,-2,-3,-2
SMILES,PP1 inh,PREPL inhibitor,PP5 inh,NadD block,Rpn11 inh
CN(C[C@H](Cc1ccccc1)N(C[C@H](Cc1cccc2ccccc12)N(CCc1ccccc1)N=O)N=O)N=O,16*,-7,4,-3,2
CCc1cc(C(=O)N=Nc2c(O)[nH]c3c(Br)cc(Br)cc23)c2ccccc2n1,14,16,6,54*,4
CCOc1ccc(N(Cc2cc3ccc(C)cc3[nH]c2=O)S(=O)(=O)c2ccccc2)cc1,0,-22,3,13,-2
O=C(C[n+]1cc(-c2ccc(Cl)cc2)n2c1CCC2)Nc1nc(-c2ccccc2)cs1,16*,-23,2,5,8
Cc1cc(/C=N/NC(=O)Cn2c3ccccc3c(=O)c3ccccc32)c(C)n1-c1ccc(Cl)cc1,.,.,.,49*,18
COc1cccc(NC(=O)COC(=O)c2cc(=O)c3ccccc3o2)c1,4,17,4,-4,-4
Cc1ccc(C(C)C)c(OCc2ccc(C(=O)N/N=C/c3ccc(O)c(O)c3)cc2)c1,4,25,7,34*,-4
O=C1NC(=Nc2ccccc2)S/C1=C\c1ccccc1,1,14,-1,-1,2
COc1ccc(/C=C2\SC(=S)N(CCC(=O)Nc3ccccc3C(=O)O)C2=O)cc1,-3,0,1,1,-1

# Screening data deposited in PubChem by several laboratories.
